The supplement of paper PMC3545927
This is one part of the list. No count for the full screen is at hand.

B1: HC2439 (peptide)
chain: CAPREVPCHRAGNASASA
B2: HC2108 (peptide)
chain: CAWDVVCCSMAGNASASA
B3: FS-856 (peptide)
chain: CARGPRRRRSAGNASASA
B4: FS-855 (peptide)
chain: CARGPRARRSAGNASASA
B5: FS-226 (peptide)
chain: CADSGGARRSAGNASASA
B6: FS-1711 (peptide)
chain: CARGPRRASAAGNASASA
B7: HC2550 (peptide)
chain: CASTPCSAVLAGNASASA
B8: FS-1681 (peptide)
chain: CARAKRVSWDAGNASASA
B9: FS-1992 (peptide)
chain: CARAKRFLRKAGNASASA
B10: FS-1993 (peptide)
chain: CARAKRFVSIAGNASASA
B11: HC2557 (peptide)
chain: CASTPCSASLAGNASASA
B12: FS-2635 (peptide)
chain: CARAKRFASLAGNASASA
B13: FS-2545 (peptide)
chain: CARAKRNAVLAGNASASA
B14: HC928 (peptide)
chain: CATTVRLRAYAGNASASA
B15: HC1473 (peptide)
chain: CAVQAWKSKKAGNASASA
B16: FS-2955 (peptide)
chain: CARIRRMWNDAGNASASA
B17: FS-2339 (peptide)
chain: CARIRRMADAAGNASASA
B18: FS-2522 (peptide)
chain: CARSGRSANAAGNASASA
B19: FS-2355 (peptide)
chain: CARMRRYADAAGNASASA
B20: FS-2655 (peptide)
chain: CARDVRLVDAAGNASASA
B21: FS-1753 (peptide)
chain: CARMMRPVSDAGNASASA
B22: FS-2393 (peptide)
chain: CAREDRDVNDAGNASASA
B23: HC452 (peptide)
chain: CATDCFRKHPAGNASASA
B24: HC549 (peptide)
chain: CAYLKGKWVPAGNASASA
B25: HC1779 (peptide)
chain: CAMEECSQHPAGNASASA
B26: FS-2694 (peptide)
chain: CARKKRSTGVAGNASASA
B27: FS-2037 (peptide)
chain: CARKKRTLRGAGNASASA
B28: FS-3243 (peptide)
chain: CARCVRDCDPAGNASASA
B29: FS-1849 (peptide)
chain: CARCRRGFGVAGNASASA
B30: FS-2898 (peptide)
chain: CARCKRGTGVAGNASASA
B31: HC2236 (peptide)
chain: CAEVVTSTGVAGNASASA
B32: FS-2482 (peptide)
chain: CARCKRTVLDAGNASASA
B33: FS-1996 (peptide)
chain: CARCKRDCLEAGNASASA
B34: FS-1818 (peptide)
chain: CARCKRGMKKAGNASASA
B35: HC24 (peptide)
chain: CAMEECLQHLAGNASASA
B36: HC25 (peptide)
chain: CAMEECIQHLAGNASASA
B37: FS-2342 (peptide)
chain: CARKKRIVTGAGNASASA
B38: FS-2344 (peptide)
chain: CARKKRPGGGAGNASASA
B39: FS-1725 (peptide)
chain: CARKGKSSSAAGNASASA
B40: HC1261 (peptide)
chain: CASSASQLSAAGNASASA
B41: FS-2872 (peptide)
chain: CAMKKRDLSAAGNASASA
B42: FU2 (peptide)
chain: CARKKRSTSAAGNASASA
B43: FS-2192 (peptide)
chain: CARTYRWLSAAGNASASA
B44: FS-2345 (peptide)
chain: CARKKRTTSAAGNASASA

Biological target: furin, P09958
Sequence (P09958 whole entry): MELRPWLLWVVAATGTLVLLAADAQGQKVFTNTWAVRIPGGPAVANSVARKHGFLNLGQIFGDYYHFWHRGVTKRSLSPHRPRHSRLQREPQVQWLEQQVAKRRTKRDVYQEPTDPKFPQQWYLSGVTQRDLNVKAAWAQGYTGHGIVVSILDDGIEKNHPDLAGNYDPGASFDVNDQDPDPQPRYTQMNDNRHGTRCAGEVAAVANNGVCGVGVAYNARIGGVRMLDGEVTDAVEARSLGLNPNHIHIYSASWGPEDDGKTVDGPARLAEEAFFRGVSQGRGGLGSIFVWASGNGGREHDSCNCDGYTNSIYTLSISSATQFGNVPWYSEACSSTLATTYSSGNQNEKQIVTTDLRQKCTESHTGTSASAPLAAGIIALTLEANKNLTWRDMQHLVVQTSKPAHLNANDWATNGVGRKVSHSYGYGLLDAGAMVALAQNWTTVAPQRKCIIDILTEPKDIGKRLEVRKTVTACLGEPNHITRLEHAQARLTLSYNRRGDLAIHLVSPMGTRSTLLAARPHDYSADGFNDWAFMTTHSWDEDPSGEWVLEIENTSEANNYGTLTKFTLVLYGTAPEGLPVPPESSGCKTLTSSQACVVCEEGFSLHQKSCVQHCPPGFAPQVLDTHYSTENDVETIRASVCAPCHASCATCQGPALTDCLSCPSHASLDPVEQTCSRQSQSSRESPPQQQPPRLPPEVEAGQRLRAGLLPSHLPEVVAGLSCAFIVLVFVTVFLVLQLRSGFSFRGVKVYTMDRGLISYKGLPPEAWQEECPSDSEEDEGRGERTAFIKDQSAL
Assay: furin cleavage Z-score vs untreated control; higher = more cleavage, active = 3.5 or more, inactive = 1 or less, 8 variable residues between constant flanks
In short: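 Abundance of DNA freed from bead-bound 8-mer peptide–cDNA fusions by purified furin was measured as sequencing read counts after PCR adapter tagging. Cutting ran 7.5, 15 or 30 min in 0.01 ml of 50 mM HEPES pH 7.5 with CaCl2 and NaCl at 1:10 enzyme:substrate. The cleavage Z-score expresses these log counts against furin-free reactions after lowess adjustment and median absolute deviation scaling.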

Sequence	furin cleavage Z-score (7.5 min)	furin cleavage Z-score (15 min)	furin cleavage Z-score (30 min)
B1	-1.48 (inactive)	1.55	-0.302 (inactive)
B2	0.349 (inactive)	-0.375 (inactive)	0.29 (inactive)
B3	11.2 (active)	10 (active)	7.78 (active)
B4	7.87 (active)	7.54 (active)	4.95 (active)
B5	-0.625 (inactive)	-0.697 (inactive)	-0.757 (inactive)
B6	-0.617 (inactive)	-0.431 (inactive)	-0.848 (inactive)
B7	-1.46 (inactive)	-0.0198 (inactive)	-0.52 (inactive)
B8	-0.617 (inactive)	0.099 (inactive)	0.302 (inactive)
B9	4.11 (active)	4.74 (active)	7.62 (active)
B10	4.74 (active)	4.17 (active)	5.92 (active)
B11	0.819 (inactive)	0.0223 (inactive)	0.939 (inactive)
B12	4.64 (active)	6.47 (active)	8.89 (active)
B13	6.45 (active)	7.8 (active)	6.91 (active)
B14	0.53 (inactive)	0.398 (inactive)	-0.429 (inactive)
B15	0.322 (inactive)	1.5	-0.486 (inactive)
B16	3.22	2.6	4.32 (active)
B17	8.4 (active)	10.5 (active)	8.11 (active)
B18	1.32	0.616 (inactive)	1.79
B19	5.77 (active)	7.7 (active)	6.66 (active)
B20	-0.899 (inactive)	-0.757 (inactive)	0.398 (inactive)
B21	-0.43 (inactive)	0.272 (inactive)	-0.677 (inactive)
B22	-1.02 (inactive)	-2.7 (inactive)	0.632 (inactive)

Sequence	furin cleavage Z-score (7.5 min)	furin cleavage Z-score (15 min)	furin cleavage Z-score (30 min)
B23	0.56 (inactive)	-0.196 (inactive)	1.34
B24	0.545 (inactive)	-0.258 (inactive)	-0.41 (inactive)
B25	-0.177 (inactive)	-0.782 (inactive)	2.64
B26	8.73 (active)	11.5 (active)	10.3 (active)
B27	5.12 (active)	8.31 (active)	6.62 (active)
B28	0.0718 (inactive)	1.92	2.77
B29	0.0621 (inactive)	1.42	1.48
B30	6.24 (active)	6.78 (active)	5.78 (active)
B31	0.288 (inactive)	-1.6 (inactive)	-0.142 (inactive)
B32	0.324 (inactive)	1.14	3.14
B33	9.7 (active)	9.34 (active)	8.23 (active)
B34	0.324 (inactive)	0.604 (inactive)	3.09
B35	0.426 (inactive)	0.849 (inactive)	1.01
B36	2.89	0.509 (inactive)	1.63
B37	4.57 (active)	4.97 (active)	5.79 (active)
B38	0.0138 (inactive)	0.394 (inactive)	-0.0781 (inactive)
B39	-1.17 (inactive)	-1.17 (inactive)	-0.784 (inactive)
B40	0.811 (inactive)	-0.271 (inactive)	-1.07 (inactive)
B41	4.25 (active)	5.63 (active)	4.84 (active)
B42	12.7 (active)	14.1 (active)	8.12 (active)
B43	-0.657 (inactive)	1.48	0.201 (inactive)
B44	8.37 (active)	8.69 (active)	6.28 (active)
